Assay results as given in PubChem BioAssay (Tox21).
Values joined by “and” are separate entries in the source; they are usually repeats but may differ in a detail not shown here. Equal entries are not always repeated. Records with an inconclusive call do not appear. Where a call stands in place of a potency, no number is given. The source holds several records for some structures; these can differ, active in one and inactive in another. Active and inactive are the calls of the source. Unless noted, calls follow the shape of the dose curve; as a rule, active = well fitted curve in the direction sought with a large enough effect in the repeat runs; inconclusive = weak or mixed curves; inactive = no such curve, though single readings can be large; an effect the other way counts as inactive or inconclusive.

Columns and labels:
[1] = qHTS assay to identify small molecule agonists of the peroxisome proliferator-activated receptor delta (PPARd) signaling pathway - cell viability counter screen (AID 743211); also: nearly all actives have a fitted effect of over 55% in size; also: potency is read from the fitted curve at half-maximal effect
Outline: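 Read-out: CellTiter-Glo luminescence, 30 min RT, measured in the same wells as the beta-lactamase reporter. Cells: GeneBLAzer PPAR delta UAS-bla HEK293H, 3000 cells/well, compound exposure 17 h at 37C.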

[2] = target: Peroxisome proliferator-activated receptor delta (Homo sapiens) (UniProt Q03181); assay: qHTS assay to identify small molecule agonists of the peroxisome proliferator-activated receptor delta (PPARd) signaling pathway (AID 743212; calls by dose curve)
Outline: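 A PPARd-bla HEK293H line with beta-lactamase under an Upstream Activator Sequence is treated with compounds at 37 C. Substrate loading for 2 h at room temperature precedes the fluorescence measurement.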

[3] = qHTS assay to identify small molecule antagonists of the peroxisome proliferator-activated receptor delta (PPARd) signaling pathway - cell viability counter screen (AID 743213); also: nearly all actives have a fitted effect of over 50% in size; also: potency is read from the fitted curve at half-maximal effect
Outline: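 Viability counter-screen, qHTS format: PPARd-bla HEK293H, L165041 300 nM final, 17 h compound exposure at 37 C, CellTiter-Glo luminescence after 30 min RT.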

[4] = target: Peroxisome proliferator-activated receptor delta (Homo sapiens) (UniProt Q03181); assay: qHTS assay to identify small molecule antagonists of the peroxisome proliferator-activated receptor delta (PPARd) signaling pathway (AID 743215; active = well fitted inhibition curve with a large enough effect in the signal ratio in the repeat runs, not every such curve was filed as active; the % refers to the signal ratio;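 also: cells stimulated with agonist L165041 at 300 nM final during compound exposure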; also: potency is read from the fitted curve at half-maximal effect)
Outline: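 HEK293H UAS-bla, PPARd; agonist L165041 300 nM final with cpd in DMSO; 37 C 17 h; FRET substrate, RT 2 h; fluorescence intensity.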

[5] = qHTS assay to identify small molecule antagonists of the farnesoid-X-receptor (FXR) signaling pathway - cell viability counter screen (AID 743221; active = well fitted cell-killing curve with a large enough effect in the repeat runs, not every such curve was filed as active; also: nearly all actives have a fitted effect of over 50% in size)
Outline: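 HEK 293T FXR-bla cells, 5 h pre-incubation; compound + CDCA 50 uM final, 16 h, 37 C; beta-lactamase FRET read first, then CellTiter-Glo luminescence, 30 min RT.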

[6] = target: Vitamin D3 receptor (Homo sapiens) (UniProt P11473); assay: qHTS assay to identify small molecule agonists of the vitamin D receptor (VDR) signaling pathway (AID 743222; calls by dose curve)
Outline: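 In VDR-bla cells, compound-induced beta-lactamase expression is quantified by FRET substrate fluorescence. Treatment lasts 16 h at 37C; substrate develops 2 h at room temperature.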

[7] = qHTS assay to identify small molecule agonists of the farnesoid-X-receptor (FXR) signaling pathway - cell viability counter screen (AID 743218); also: nearly all actives have a fitted effect of over 45% in size; also: potency is read from the fitted curve at half-maximal effect
Outline: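 Parallel cytotoxicity test: compound-treated (16 h, 37 C) HEK 293T FXR-bla reporter cells were lysed with CellTiter-Glo and luminescence recorded.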

[8] = target: Bile acid receptor (Homo sapiens) (UniProt Q96RI1); assay: qHTS assay to identify small molecule agonists of the farnesoid-X-receptor (FXR) signaling pathway (AID 743220; active = well fitted activation curve with a large enough effect in the signal ratio in the repeat runs, not every such curve was filed as active; the % refers to the signal ratio)
Outline: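 Beta-lactamase reporter under UAS control in GeneBLAzer FXR HEK 293T cells (5000/well) measured with LiveBLAzer FRET substrate after 2 h at room temperature. Compound exposure lasted 16 h at 37C.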

[9] = target: Vitamin D3 receptor (Homo sapiens) (UniProt P11473); assay: qHTS assay to identify small molecule antagonists of the vitamin D receptor (VDR) signaling pathway (AID 743223; active = well fitted inhibition curve with a large enough effect in the signal ratio in the repeat runs, not every such curve was filed as active; the % refers to the signal ratio)
Outline: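 Beta-lactamase reporter read-out: FRET substrate fluorescence after 2 h at room temperature, following 16 h exposure of VDR-bla cells to test compound plus 3 nM (final) 1alpha,25-dihydroxyvitamin D3 agonist at 37C.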

[10] = target: Bile acid receptor (Homo sapiens) (UniProt Q96RI1); assay: qHTS assay to identify small molecule antagonists of the farnesoid-X-receptor (FXR) signaling pathway (AID 743217; active = well fitted inhibition curve with a large enough effect in the signal ratio in the repeat runs, not every such curve was filed as active; the % refers to the signal ratio)
Outline: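 GeneBLAzer FXR-UAS-bla HEK 293T, CDCA-stimulated (50 uM final). Compound treatment 16 h, 37 °C. Detection: beta-lactamase cleavage of B/G FRET substrate, fluorescence.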

Peroxisome proliferator-activated receptor delta (Homo sapiens), sequence (Q03181 whole entry, looked up): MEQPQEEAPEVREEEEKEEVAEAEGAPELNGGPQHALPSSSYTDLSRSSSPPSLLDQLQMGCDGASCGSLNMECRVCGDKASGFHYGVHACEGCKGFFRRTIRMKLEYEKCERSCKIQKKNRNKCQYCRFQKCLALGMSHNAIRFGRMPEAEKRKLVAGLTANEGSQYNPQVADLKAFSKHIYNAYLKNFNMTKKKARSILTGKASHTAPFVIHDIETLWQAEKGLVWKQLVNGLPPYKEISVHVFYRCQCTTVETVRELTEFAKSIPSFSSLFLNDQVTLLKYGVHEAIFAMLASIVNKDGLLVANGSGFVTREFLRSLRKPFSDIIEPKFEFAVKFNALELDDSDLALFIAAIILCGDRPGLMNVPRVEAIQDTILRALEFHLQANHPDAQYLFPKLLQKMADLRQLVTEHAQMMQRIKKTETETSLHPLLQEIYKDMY
Bile acid receptor (Homo sapiens), sequence (Q96RI1 whole entry, looked up): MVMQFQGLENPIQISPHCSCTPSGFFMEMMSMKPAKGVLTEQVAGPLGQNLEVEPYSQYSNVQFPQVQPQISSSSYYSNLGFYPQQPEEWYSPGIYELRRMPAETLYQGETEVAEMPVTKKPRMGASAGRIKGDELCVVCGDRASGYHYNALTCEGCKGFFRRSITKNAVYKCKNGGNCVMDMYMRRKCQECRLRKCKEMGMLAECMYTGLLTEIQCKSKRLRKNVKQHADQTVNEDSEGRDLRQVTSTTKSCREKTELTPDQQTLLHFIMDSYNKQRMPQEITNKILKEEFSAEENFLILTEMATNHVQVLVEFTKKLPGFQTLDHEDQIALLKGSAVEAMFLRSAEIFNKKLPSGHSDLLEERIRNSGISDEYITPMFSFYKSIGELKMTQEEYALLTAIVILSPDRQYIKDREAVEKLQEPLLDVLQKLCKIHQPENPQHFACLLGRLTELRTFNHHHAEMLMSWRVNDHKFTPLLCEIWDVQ
Vitamin D3 receptor (Homo sapiens), sequence (P11473 whole entry, looked up): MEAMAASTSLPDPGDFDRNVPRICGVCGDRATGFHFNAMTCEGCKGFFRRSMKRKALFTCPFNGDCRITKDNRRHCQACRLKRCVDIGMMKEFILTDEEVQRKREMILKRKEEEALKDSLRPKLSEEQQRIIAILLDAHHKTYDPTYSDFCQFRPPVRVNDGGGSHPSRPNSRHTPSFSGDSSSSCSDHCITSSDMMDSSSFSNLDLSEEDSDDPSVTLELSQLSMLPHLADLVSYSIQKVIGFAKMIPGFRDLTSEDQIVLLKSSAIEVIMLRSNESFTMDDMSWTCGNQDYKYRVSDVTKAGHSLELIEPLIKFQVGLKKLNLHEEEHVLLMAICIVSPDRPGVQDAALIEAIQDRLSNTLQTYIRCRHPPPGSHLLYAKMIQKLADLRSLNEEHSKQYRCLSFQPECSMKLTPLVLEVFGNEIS

Structure (SMILES) | Potency [1] | Potency [2] | Potency [3] | Potency [4] | Potency [5] | Potency [6] | Potency [7] | Potency [8] | Potency [9] | Potency [10]
[Cl][In]([Cl])[Cl] | inactive | inactive | inactive | inactive | inactive | inactive |  |  |  | 
CCCCN(CCO)CCCC | inactive | inactive | inactive | inactive | inactive | inactive | inactive | inactive | inactive | 
CC(=O)N[C@@H](CS)C(=O)O | inactive | inactive | inactive | inactive | inactive | inactive | inactive | inactive | inactive | 
C=C(C)C1CC=C(C)C(OC(C)=O)C1 (centres undefined) | inactive | inactive | inactive | inactive | inactive | inactive | inactive | inactive | inactive | inactive
CCN1CCCC1CNC(=O)c1cc(S(=O)(=O)CC)c(N)cc1OC (centres undefined) | inactive | inactive | inactive | inactive | inactive | inactive |  |  | inactive | 
O=Cc1ccc(Cl)cc1 | inactive | inactive | inactive | inactive | inactive | inactive |  |  | inactive | 
C=C(C)C(=O)O | inactive | inactive | inactive | inactive | inactive | inactive | inactive |  | inactive | 
CCCOC(=O)c1cc(O)c(O)c(O)c1 | inactive | inactive | inactive | inactive | inactive | inactive | inactive | inactive | inactive | 
COC(=O)/C=C/c1ccccc1 | inactive | inactive | inactive | inactive | inactive | inactive |  |  | inactive | 
NC12CC3CC(CC(C3)C1)C2 | inactive | inactive | inactive | inactive | inactive | inactive | inactive |  |  | 
C=CS(=O)(=O)O | inactive | inactive | inactive | inactive | inactive | inactive | inactive | inactive | inactive | 
CC(=O)Nc1ccc(C(=O)CCl)cc1 | inactive and 49 µM (active) | inactive | inactive and 43.6 µM (active) | inactive | inactive | inactive | inactive and 54.9 µM (active) |  |  | inactive
Oc1ccc(Cl)cc1Cc1cc(Cl)ccc1O | 44.4 µM (active) and 30.9 µM (active) and 29.8 µM (active) | inactive | 25 µM (active) | 55.9 µM (active) and inactive | inactive | inactive |  | inactive |  | 
Cc1cccc2n[nH]nc12 | inactive | inactive | inactive | inactive | inactive | inactive |  |  | inactive | 
CC(C)(C)NCC(O)COc1ccccc1OCC1CCCO1 (centres undefined) | inactive | inactive | inactive | inactive | inactive |  | inactive | inactive |  | 
O=C(O)c1cccc(C(=O)O)c1 | inactive | inactive | inactive | inactive | inactive |  | inactive | inactive |  | inactive
OCC(CO)N[C@H]1C[C@](O)(CO)[C@@H](O)[C@H](O)[C@H]1O | inactive | inactive | inactive | inactive | inactive | inactive |  | inactive |  | inactive
OCCN1CCNCC1 | inactive | inactive | inactive | inactive | inactive | inactive | inactive | inactive | inactive | inactive
CCC[C@H](N[C@@H](C)C(=O)N1[C@H](C(=O)O)C[C@@H]2CCCC[C@@H]21)C(=O)OCC | inactive | inactive | inactive |  | inactive |  |  | inactive | inactive | 
CCn1c2ccccc2c2cc(N)ccc21 | inactive | inactive | inactive | inactive | inactive |  | inactive |  |  | 
c1cnc2cc3c(cc2n1)C1CNCC3C1 | inactive | inactive | inactive | inactive | inactive | inactive |  | inactive | inactive | 
CCN(CC)C(=O)Nc1ccc(OCC(O)CNC(C)(C)C)c(C(C)=O)c1 (centres undefined) | inactive | inactive | inactive | inactive | inactive |  | inactive |  |  | 
CC[C@@H](N)CO | inactive | inactive | inactive | inactive | inactive | inactive | inactive |  | inactive | 

Structure (SMILES) | Potency [1] | Potency [2] | Potency [3] | Potency [4] | Potency [5] | Potency [6] | Potency [7] | Potency [8] | Potency [9] | Potency [10]
CC(COc1ccccc1)N(CCCl)Cc1ccccc1 (centres undefined) | inactive | inactive | inactive | inactive | inactive | inactive | 49 µM (active) and inactive |  | inactive | 
COc1ccc(COC(C)=O)cc1 | inactive | inactive | inactive | inactive | inactive | inactive |  | inactive | inactive | inactive
Cc1ccc(-c2cc(C(F)(F)F)nn2-c2ccc(S(N)(=O)=O)cc2)cc1 | 54.9 µM (active) | inactive | inactive |  | inactive |  | inactive |  |  | 
O=C(O)CCc1ccccc1 | inactive | inactive | inactive | inactive | inactive | inactive | inactive |  |  | 
CCc1ccc(C(c2ccc(CC)cc2)C(Cl)Cl)cc1 | inactive | inactive | inactive | inactive | inactive | inactive |  | inactive | inactive | 
c1ccc2c(c1)CCCC2C1=NCCN1 (centres undefined) | inactive | inactive | inactive | inactive | inactive | inactive |  | inactive |  | 
OCCOCCN1CCN(C(c2ccccc2)c2ccc(Cl)cc2)CC1 (centres undefined) | inactive | inactive | 43.1 µM (active) | inactive | inactive | inactive |  |  | inactive | 
CNC1(C)C2CCC(C2)C1(C)C (centres undefined) | inactive | inactive | inactive | inactive | inactive | inactive | inactive | inactive |  | 
CC(=O)C1=C(C)[C@@H]2C[C@@]3(C1)[C@H](C)CC[C@H]3C2(C)C | inactive | inactive | inactive | inactive | inactive | inactive |  | inactive | inactive | 
COc1nc(C)nc(Cl)c1NC1=NCCN1 | inactive | inactive | inactive | inactive | inactive | inactive | inactive |  | inactive | 
Cc1cccc(O)c1C | inactive | inactive | inactive | inactive | inactive | inactive | inactive | inactive | inactive | 
Cc1scc2c1N(C(=O)CN1CCN(C)CC1)c1ccccc1NC2=O | inactive | inactive | inactive | inactive | inactive | inactive | inactive | inactive | inactive | 
CC(=O)CC(C)=O | inactive | inactive | inactive |  | inactive |  |  |  |  | 
CC(=O)CC(=O)Nc1ccc2[nH]c(=O)[nH]c2c1 | inactive | inactive | inactive | inactive | inactive |  | inactive | inactive |  | 
CCCC(=O)c1ccccc1 | inactive | inactive |  | inactive | inactive | inactive | inactive |  | inactive | 
CO[Si](OC)(OC)c1ccccc1 | inactive | inactive |  | inactive | inactive |  | inactive |  | inactive | 
COC(=O)c1cccc(C(=O)OC)c1 | inactive | inactive |  | inactive | inactive | inactive |  |  | inactive | 
CCCCCCCCCCCC[N+](C)(C)C | 54.9 µM (active) and 49 µM (active) |  | 54.9 µM (active) and 15.5 µM (active) |  | inactive |  | inactive | inactive |  | 
BrC1CCC(Br)C(Br)CCC(Br)C(Br)CCC1Br (centres undefined) | 26.1 µM (active) | inactive |  | inactive | inactive | inactive |  | inactive | inactive | 
C#CC(C)(CC)OC(=O)c1ccccc1C(=O)O (centres undefined) | inactive | inactive |  | inactive | inactive | inactive | inactive |  | inactive | 
Cc1ccnc2c1NC(=O)c1cccnc1N2C1CC1 | inactive | inactive |  | inactive | inactive | inactive |  | inactive | inactive | 
C=CC(=O)OCCCCCCCC | inactive | inactive |  | inactive | inactive | inactive | inactive |  | inactive | 
O=C(Cl)c1cccc(C(=O)Cl)c1 | inactive | inactive |  | inactive | inactive | inactive |  |  | inactive | 
